Measured values published in PubChem BioAssay (NCI).
About 83,000 compounds went through this panel and 20% of them were active in at least one assay; those are over-represented in the sample as a whole.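 48-hour exposure, single concentration, 96-well plates; percent growth endpoint where 0 means no net growth. Active: below 10.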 Values without a mark were called inactive. Activity calls are given as the source filed them.

What was measured:
Assay in all cases: NCI-60 one-dose screen, 48 h (100 = growth as untreated, 0 = no growth, -100 = all killed)
NCI-H23 lung = settings: 10 µM unless noted
NCI-H322M lung = settings: 10 µM unless noted
HOP-62 NSCLC = settings: 10 µM unless noted
NCI-H460 lung = settings: 10 µM unless noted
HOP-92 NSCLC = settings: 10 µM unless noted
NCI-H522 lung = settings: 10 µM
A549/ATCC NSCLC = settings: 10 µM unless noted
786-0 renal = settings: 10 µM unless noted

Structure (SMILES) | growth (NCI-H23 lung) | growth (NCI-H322M lung) | growth (HOP-62 NSCLC) | growth (NCI-H460 lung) | growth (HOP-92 NSCLC) | growth (NCI-H522 lung) | growth (A549/ATCC NSCLC) | growth (786-0 renal)
O=C(c1ccc2ncc(-c3nc(NC4CC4)ncc3F)n2c1)N1CCOCC1 | 42.5% | 15.4% | 7.33% (active) | 4.24% (active) | -2.24% (active) | 72.6% | 13.9% | 9.09% (active)
O=C1Nc2ccc(Cl)cc2/C1=N/N=C(c1ccccc1)c1ccccc1 | 93.9% | 98.1% | 83.3% | 100% | 94.2% | 83.4% | 91.9% | 102%
COc1ccc(/C=N/OCC(O)CNCc2ccccc2)cc1OC1CCCC1 (stereo not drawn) | 106% | 97.2% | 93.5% | 102% | 79.6% | 105% | 93.5% | 89.5%
CCCCCCCC/C=C\CCCCCCCCOc1cccc(CC(=O)NCC[N+](C)(C)C)c1 | 83.1% | 102% | 62.9% | 57.9% | 74.2% | 80.8% | 90.9% | 80.8%
Nc1cc2[nH]c(=O)c3ccccc3c2cc1Br | 70.5% | 86% | 68.9% | 67.3% | 58.4% | 90% | 84.5% | 104%
COc1cc(/C=N/NC(=O)c2cnn3c2NC(c2ccccc2)C3)ccc1OC1CCCC1 (stereo not drawn) | 50% | 32.9% | 35.1% | 2.88% (active) | 45.7% | 11.7% | 40.6% | 9.01% (active)
Cc1ccc(S(=O)(=O)N2CCc3ccc(O)c4c3C2CCc2ccccc2-4)cc1 (stereo not drawn) | 95.9% | 99.1% | 106% | 108% | 116% | 82.4% | 102% | 100%
O=S(=O)(Nc1ccc(Cl)c(Cl)c1)c1ccc(-c2cnc(C3CC3)o2)cc1 | 39.6% | 40.7% | 24% | 4.29% (active) | 48% | 6.78% (active) | 25.5% | 46.3%
Cc1cccc2c(=O)c3c(sc12)c(NCCCN)nc1ccccc13 | 47.8% | 43.2% | 9.12% (active) | -52.7% (active) | 31.5% | 13.2% | 14.5% | 52.9%
C=C1CC[C@@H]2[C@@](C)(CCC[C@]2(C)C(=O)O)[C@@H]1CC[C@H](CO)CCO | 102% | 101% | 100% | 113% | 90% | 85.6% | 102% | 99.3%
CCCN1CCN(c2ccc3nc(-c4ccc5nc(-c6ccc(C(F)(F)F)cc6)[nH]c5c4)[nH]c3c2)CC1 | -77.1% (active) | -95.7% (active) | -62.6% (active) | -88.5% (active) | 63% | -43.4% (active) | -65.1% (active) | -90.2% (active)
COC(=O)c1c2c(c(C)[n+]([O-])c1C)C(=O)C=C(NCc1cccc(OC)c1)C2=O | -69.2% (active) | -19.6% (active) | -15.1% (active) | -41.6% (active) | -43.6% (active) | -54.7% (active) | -52.1% (active) | -3.41% (active)
COC(=O)c1c2c(c(C)[n+]([O-])c1C)C(=O)C=C(NCc1ccc(F)c(Cl)c1)C2=O | -65.9% (active) | -38.9% (active) | -51.9% (active) | -38.7% (active) | -42.6% (active) | -39.4% (active) | -47.4% (active) | 3.92% (active)
COc1cccc(OC)c1OC(=O)c1ccccc1 | 100% | 109% | 110% | 102% | 82.5% | 95.5% | 96.5% | 106%
Cc1ccc(S(=O)(=O)N2CCc3ccc(O)c4c3C2Cc2ccc3c(c2-4)OCO3)cc1 (stereo not drawn) | 26.5% | 53.2% | 33.8% | 8.45% (active) | 29.1% | -19.8% (active) | 18.1% | 12.6%
NS(=O)(=O)c1ccc(C(=O)N/N=C(\CS(=O)(=O)c2ccccc2)c2cc3cc(Br)ccc3o2)cc1 | 80.7% | 103% | 96% | 96.3% | 77.2% | 80.2% | 87% | 101%

Structure (SMILES) | growth (NCI-H23 lung) | growth (NCI-H322M lung) | growth (HOP-62 NSCLC) | growth (NCI-H460 lung) | growth (HOP-92 NSCLC) | growth (NCI-H522 lung) | growth (A549/ATCC NSCLC) | growth (786-0 renal)
CCCCOC(=O)C1OC(Oc2ccc3c(C)cc(=O)oc3c2)[C@@H](OC(C)=O)C(OC(C)=O)C1OC(C)=O (stereo partly drawn) | 99.9% | 104% | 98.7% | 105% | 98.3% | 88.8% | 96.3% | 98.5%
COc1ccc(OC)c(/C=C2\Oc3cc(O)ccc3C2=O)c1 | 96.1% | 92.6% | 101% | 91.6% | 98.2% | 77.6% | 98.8% | 89.5%
CCCCC1COc2cccc3c(SCC(=O)N(C)c4cccc5ccccc45)cc[n+]1c23 (stereo not drawn) | 104% | 110% | 106% | 107% | 105% | 83.5% | 103% | 98.3%
N#Cc1c(-c2cccc(F)c2)cc(-c2ccc(Br)s2)[nH]c1=O | 84.9% | 87.9% | 72.2% | 38.6% | 42.6% | 35.7% | 59.4% | 96.3%
COc1ccc(/C=C2\Oc3cc(C)c(Cl)cc3C2=O)cc1OC | 103% | 107% | 111% | 103% | 101% | 82.7% | 98.3% | 95.7%
O=C(N/N=C(\CS(=O)(=O)c1ccccc1)c1cc2ccccc2oc1=O)c1ccccc1 | 97.9% | 107% | 117% | 101% | 117% | 100% | 93.1% | 106%
CCCCCCCCCCCCCCn1c2ccccc2c2c3c(c4c5cc(OC)ccc5oc4c21)C(=O)NC3=O | 103% | 106% | 117% | 100% | 106% | 98% | 103% | 103%
O=C1/C(=C/c2ccccc2F)CNC/C1=C\c1ccccc1F | -48.3% (active) | 14.8% | -63.6% (active) | -29.7% (active) | 16.6% | -61.1% (active) | -11.1% (active) | -92.8% (active)
CC(=O)OC[C@H](O)[C@@]1(O)CC[C@H]2[C@@H]3CCC4=CC(=O)CC[C@]4(C)[C@H]3[C@@H](O)C[C@@]21C | 103% | 112% | 115% | 97.3% | 81.7% | 99.6% | 83.1% | 104%
CCC12CCC3c4ccc(O)cc4CCC3C1CC(O)C2O (stereo not drawn) | 68% | 102% | 83.2% | 88% | 72.3% | 37.4% | 61.7% | 92.5%
CCCCCCCC/C=C\CCCCCCCCOc1cccc(CC(=O)NCC[N+]2(C)CCCC2)c1 | 75.9% | 99.5% | 69.5% | 54.3% | 92.7% | 68.6% | 95% | 93.9%
COC(=O)c1c2c(c(C)[n+]([O-])c1C)C(=O)C(NCc1ccc(O)cc1)=CC2=O | -57.4% (active) | 0.623% (active) | -7.28% (active) | -3.38% (active) | 34% | -33.2% (active) | 4.46% (active) | 7.96% (active)
Cc1ccccc1-c1cc(-c2ccc(Br)s2)[nH]c(=O)c1C#N | 96.8% | 97.9% | 104% | 106% | 77.9% | 93.4% | 107% | 97.6%
Cc1ccc(NS(=O)(=O)c2ccc(-c3cnc(C4CC4)o3)cc2)cc1 | 58.8% | 69% | 36.4% | 7.82% (active) | 57% | 9.2% (active) | 40.2% | 50.8%
CCCCCCCC/C=C\CCCCCCCCOc1cccc(CC(=O)NCC[N+]2(C)CCCCC2)c1 | 71.9% | 92.3% | 67% | 40.1% | 86.9% | 63% | 82.3% | 90.4%
